From PubChem BioAssay
Compounds with a hit are over-represented: about 21% of the library has one in this group of screens.
NS1 inh = blocks influenza NS1 protein function | Potency, µM (doses to about 46.1 µM), for the others: at the highest dose activity, positive = more growth | AID 2326 | 0.4% of 270,000 active; calls by dose curve; also: potency is read from the fitted curve at half-maximal effect; actives are rising curves; nearly all actives have a fitted effect of over 50% in size
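Read-out: OD600 growth recovery of NS1-expressing budding yeast. Cells grown overnight at 30C in -URA glucose medium, washed, resuspended and diluted 1:100 in 2% galactose assay medium, pH 6.0. Same strain lacking NS1 served as positive control.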
Cycloheximide cs = counter-screen hit for Shiga toxin inhibitors, cycloheximide. AID 2314. max response, %. cell reporter, cycloheximide protein synthesis inhibition counterscreen. 12% of 300,000 active; in the data active = max response mostly above about 13%, no sharp cut-off; inactive = mostly below about 14%; also: read at 38.3 µM for the half of the compounds with a filed dose; 0% is about no effect
Pf growth 48h = P. falciparum growth inhibition at 48 hours (one generation) | P. falciparum luciferase growth in erythrocytes, 48 h | Potency, µM (top dose mostly 28.7 µM), without a hit: top-dose activity change, negative = inhibition, hits mostly inhibitors | 5.9% of 310,000 active | AID 504832; also: potency is read from the fitted curve at half-maximal effect; % is scaled to controls: 0 for no effect and ±100 for the full control effect
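Parasite viability was followed by luminescence of a genomically integrated firefly luciferase. Cultures held 0.1% parasitemia at 2% hematocrit (final), incubated under 5% CO2 at 37 C.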
Pf growth 96h = P. falciparum growth inhibition at 96 hours; P. falciparum luciferase reporter growth, 96 h; Potency, µM (doses to about 28.7 µM), for inactives: at the top dose activity change, negative = inhibition, hits mostly inhibitors; 6.9% of 320,000 active; AID 504834; also: potency is read from the fitted curve at half-maximal effect; % is scaled to controls: 0 for no effect and ±100 for the full control effect
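Plates of compound plus infected erythrocytes (2% hematocrit, 0.05% parasitemia final) incubate 96 hours, 37 C, 5% CO2. Detection reagent added; reduced luminescence from the parasites' luciferase reporter flags inhibition.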
Shiga inhibitor = blocks Shiga toxin action in Vero cells; Vero cells, Shiga toxin protein synthesis inhibition reporter; inhibition, % at 38.7 µM; 9.2% of 290,000 active; AID 2315; in the data active = inhibition mostly above about 28%, no sharp cut-off; inactive = mostly below about 43%; also: 0% is about no effect
SARS PLP yeast = blocks SARS-CoV papain-like protease in a yeast assay; 0.19% of 330,000 active; Potency, µM (highest dose often 32.9 µM), for the others: top-dose activity, positive = growth rescue, most hits filed as activators; S. cerevisiae expressing SARS-CoV PLpro, growth rescue; calls by dose curve; also: potency is read from the fitted curve at half-maximal effect; 0% is about no effect; nearly all actives have a fitted effect of over 55% in size
An asterisk follows results filed as active; ? = inconclusive; / = not tested or not shown; + = active, no number; [ ] = another dose, or the depositor's remark. Unless noted, calls follow the shape of the dose curve; as a rule, active = well fitted inhibition curve with a large enough effect; inconclusive = small, poorly fitted or top-dose-only effect, or another doubt; inactive = no such curve, though single readings can be large or run the other way.

SMILES | NS1 inh | Cycloheximide cs | Pf growth 48h | Pf growth 96h | Shiga inhibitor | SARS PLP yeast
O=C(CCSCc1ccccc1Cl)N1CCN(c2ccccn2)CC1 | -18% | 41* | 18% | 0% | 44* | -2%
Clc1ccccc1Sc1cnc2ccccc2n1 | 17% | 22* | / | ? | 23 | 21%
O=C(O)CNC(=O)c1ccccc1Br | / | 2 | 21% | 67% | 6 | 0%
COc1ccc(CNC(=O)COc2ccc(Br)c(C)c2)cc1 | -34% | 4 | -9%[0.00184 µM] | -11% | -11 | 10%
CCOc1cc(C2NCc3ccccc3-n3cccc32)ccc1O (stereo not drawn) | 0% | -5 | 2.6µM* | -26% | -16 | 4%
c1ccc(Cc2nnc(-c3ccccc3)o2)cc1 | ? | -6 | 84% | 19% | -37 | -4%
COc1cccc(CN2CCN(C(=O)Cc3ccccc3OC)CC2)c1 | -3% | -1 | -13% | ? | -8 | 0%
CC(=O)c1ccc(-c2ccc(C3C4C=CCCC4(C)C(=O)N3Cc3ccccc3)c(F)c2)cc1 (stereo not drawn) | / | -7 | / | / | -16 | /
Cc1ccc(CN2C(=O)C(CC(C)C)Nc3ncnc(N4CCN(c5ccccn5)CC4)c32)cc1 (stereo not drawn) | / | / | 9.3µM* | ? | / | 3%
CCCCn1c(=O)c(CCC(=O)OCC(=O)Nc2ccc(F)c(Cl)c2)nc2ccccc21 | 14% | -6 | 1% | 3% | -12 | -6%
CC[C@H](C)[C@H](NC(=O)CNC(=O)[C@H](C)NC(=O)[C@H](C)N)C(=O)NCC(=O)N[C@H](C(=O)N[C@@H](CC(C)C)C(=O)N[C@H](C(=O)N[C@H](C(=O)O)C(C)C)[C@@H](C)O)[C@@H](C)CC | / | -6 | / | / | -6 | /
Cc1c(Cl)cccc1NC(=O)Cn1cnc(S(=O)(=O)N2CCCC2)c1 | 2% | -1 | 0% | 7.4µM* | 22 | 5%
CN(C)c1ccc(S(=O)(=O)NCC(=O)NCCC2=CCCCC2)cc1[N+](=O)[O-] | / | / | 12µM* | ? | / | 1%
COc1ccc(C2CC(c3cccs3)=NN2c2nc(-c3ccccc3)cs2)cc1OC (stereo not drawn) | ? | 36 | ? | ? | 2 | -1%
COc1cc([C@H]2[C@@H]3CCCC[C@]3(O)CCN2Cc2ccccc2F)ccc1O | 7% | 1 | ? | 12µM* | -2 | 6%
Cc1ccc(S(=O)(=O)/C=C/c2ccccc2)cc1 | -9% | -3 | 8% | 144% | -14 | -51%
O=C(NC1CN2CCC1CC2)c1ccc(-c2ccc([N+](=O)[O-])cc2)o1 (stereo not drawn) | 13% | 8 | 1.7µM* | ? | 9 | -1%
COc1ccc(Cc2nnc(SCC(=O)NCc3ccco3)o2)cc1 | -1% | -2 | -7% | / | -10 | -3%
CCN(CC)S(=O)(=O)c1cccc(NC(=O)c2cc3ccccc3o2)c1 | 2% | 22 | ? | ? | 55* | -22%
CCc1nc2ccccc2c(C(=O)OCC(=O)N(CC(C)C)c2c(N)n(Cc3ccccc3)c(=O)[nH]c2=O)c1C | / | / | 12µM* | 9.3µM* | / | 0%
CCc1ccc(CNCCc2c[nH]c3ccccc23)cc1 | 8% | -3 | 3% | 7.4µM* | 14 | 3%
COc1c(F)c(F)c(C(=O)Nc2ccccc2N2CCN(C(=O)C(C)C)CC2)c(F)c1F | -34% | 5 | 0.93µM* | 57% | -16 | -6%
O=C1c2ccccc2NC(c2ccccc2)N1Cc1ccco1 (stereo not drawn) | 5% | -3 | -14% | -6% | 19 | -3%
Cc1noc(C)c1COC(=O)CCOc1ccccc1 | ? | 2 | -8% | -11% | 33 | 3%
COc1cc(/C=C(/C#N)c2nc3ccccc3[nH]2)ccc1Oc1ncccc1[N+](=O)[O-] | 14% | 13* | 15µM* | ? | 24 | -10%
SMILES | NS1 inh | Cycloheximide cs | Pf growth 48h | Pf growth 96h | Shiga inhibitor | SARS PLP yeast
COc1ccc(/C=C/c2cc(C(=O)O)c3ccccc3n2)cc1 | 3% | 15* | ? | ? | -12 | -4%
Cc1cc(C(=O)N/N=C\c2cc(C(C)(C)C)ccc2O)n[nH]1 | -30% | 47* | 12µM* | 2% | 41* | ?
COc1ccc(-c2nc(SCC(=O)NCc3ccco3)c(-c3ccccc3)[nH]2)cc1OC | -34% | 10 | / | ? | 4 | -5%
O=C(C1=C(O)C(=O)N(CC2CCCO2)C1c1cccc(O)c1)c1ccco1 (stereo not drawn) | 6% | -8 | 24% | 0% | 1 | 0%
Cc1onc(-c2ccccc2)c1-c1ccnn1S(=O)(=O)c1ccc(Cl)cc1 | -3% | 44* | ? | 3.3µM* | 88* | -3%
CCOCN(C(=O)CCl)c1c(C)cccc1CC | / | / | 13µM* | ? | / | 11%
O=C(Nc1ccccc1)c1ccc(NC(=O)C2CC2)cc1 | 1% | 32* | 104% | 6% | 42* | -4%
Cc1ccc(C)c(/C=N/Nc2ccccn2)c1 | / | 20* | 12% | 15% | 53* | 1%
OC(CNC1CCCCCCC1)c1ccccc1 (stereo not drawn) | / | -3 | ? | ? | -4 | -3%
COc1ccc(S(=O)(=O)N2CCc3ccccc3C2)cc1 | -7% | 8 | 0% | -14% | 15 | 0%
COc1cccc(/C=N/Nc2snc(SC)c2C#N)c1 | -30% | 27* | 41% | ? | 67* | -7%
Cc1cc2oc(=O)cc(-c3cc4ccccc4o3)c2cc1OC(=O)N(C)C | 5% | -3 | ? | ? | -9 | -1%
COc1ccc(C(=O)OCC(=O)Nc2c(C)cccc2C)c(OC)c1OC | -3% | -3 | -3% | 4% | -6 | 2%
COc1ccc(NS(=O)(=O)c2ccc(NS(=O)(=O)c3cccc(C(=O)O)c3)cc2)cc1 | 4% | -7 | 29% | 15% | 43 | 2%
C/C(=N\N1CCN(c2ccccc2)CC1)c1cccs1 | -1% | 8 | 7% | 34% | 39 | -3%
Cc1ccc(S(=O)(=O)N2CCOCC2)cc1C(=O)NC(=S)N1CC(C)OC(C)C1 (stereo not drawn) | -7% | 1 | -11% | ? | 5 | 0%
O=C(NC1CCCCC1)C(c1cccnc1)N(C(=O)CCl)c1cccc(Cl)c1 (stereo not drawn) | 15% | 5 | ? | ? | -9 | -14%
CCC(C)(C)n1nnnc1C(c1cc2ccc(OC)cc2[nH]c1=O)N1CCN(C2CCCCC2)CC1 (stereo not drawn) | 6% | -6 | 10µM* | / | -17 | -1%
Cc1cc(NC(=O)c2ccccc2)no1 | -3% | 51* | / | 138% | 73* | -1%
CN1CCN(C(=O)c2cccc(-c3cc(O)c4ncccc4c3)c2)CC1 | / | / | 10µM* | 10µM* | / | 6%
CCN(CC)CCNCC(=O)Nc1ccc(Cl)cc1C(=O)c1ccccc1 | 1% | -3 | / | ? | -3 | 10%
O=C(NCCc1ccc(F)cc1)c1cc2ccccc2oc1=O | 14% | 8 | 11% | -9% | -14 | -2%
CCc1nc(OCC(=O)c2ccccc2)c(C#N)c2c1COC(C)(C)C2 | 3% | 1 | / | 12µM* | -10 | 15%
C/C(=N\N1CCN(c2ccccc2)CC1)c1ccco1 | -12% | 28* | 20% | -3% | + | -1%
COC(=O)Cn1c(O)c(N=NC(=O)CNC(=O)c2ccncc2)c2ccccc21 | -2% | -1 | 13% | 0% | -13 | -1%
